Test results: ChEMBL document CHEMBL3988442, “University of Dundee, Small-Polar-MMV Screening Library” (2021)

Tests used:
[1] = target: T1, Aspartate--tRNA(Asp/Asn) ligase (Mycobacterium tuberculosis (strain ATCC 25618 / H37Rv)) (UniProt P9WFW3); experiment: Assay for Asp RNA synthetase-1 from Mycobacterium tuberculosis; format: functional; parameters: scale not given: direction of the effect not stated beside the values; conditions: 30 µM; further: in the data most compounds retested in dose-response had high values
T1 sequence (whole entry): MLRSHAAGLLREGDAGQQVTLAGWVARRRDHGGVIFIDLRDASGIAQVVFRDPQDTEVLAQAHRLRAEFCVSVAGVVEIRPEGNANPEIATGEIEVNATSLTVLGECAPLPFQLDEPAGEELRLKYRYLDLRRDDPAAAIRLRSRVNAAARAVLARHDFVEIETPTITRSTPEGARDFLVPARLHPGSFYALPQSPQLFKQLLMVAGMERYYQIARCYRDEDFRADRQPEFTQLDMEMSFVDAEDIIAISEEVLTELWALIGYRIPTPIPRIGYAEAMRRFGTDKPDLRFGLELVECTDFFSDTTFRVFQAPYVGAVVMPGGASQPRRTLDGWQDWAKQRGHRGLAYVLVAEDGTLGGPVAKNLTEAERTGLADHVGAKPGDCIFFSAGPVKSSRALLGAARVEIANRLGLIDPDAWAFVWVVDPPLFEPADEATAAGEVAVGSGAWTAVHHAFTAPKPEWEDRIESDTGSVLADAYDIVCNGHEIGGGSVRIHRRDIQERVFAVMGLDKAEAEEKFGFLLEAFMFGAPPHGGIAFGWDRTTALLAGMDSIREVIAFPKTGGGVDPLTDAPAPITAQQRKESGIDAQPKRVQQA

[2] = target: Shiga toxin 2 (Escherichia coli O157:H7) (UniProt P09385+P09386); experiment: E. coli 0.157:H7 Shiga Toxin SOP - stx2 screening assay; format: functional; parameters: scale not given: direction of the effect not stated beside the values; conditions: 30 µM

| Structure (SMILES) | Percent Effect [1] [%] | Percent Effect [2] [%] |
| --- | --- | --- |
| Cc1cc(C(=O)NCc2cccnc2OC(C)C)no1 | -2.27 | 26.9 |
| CCn1cc2c(n1)CN(Cc1nccs1)CC2COCC1CC1 (configuration not stated) | 5.78 | -5.95 |
| CN1CCC/C1=N\S(=O)(=O)c1ccc(NC(=O)CCc2cccs2)cc1 | 1.3 | -144 |
| CNS(=O)(=O)c1ccc(C(=O)NCCNc2ncccn2)cc1 | -1.6 | 25.5 |
| COc1ccc(CN2CCN(C(C)=O)CC3(CC(=O)N(C)C3)C2)cc1 (configuration not stated) | 1.68 | -5.8 |
| Cc1noc([C@@H]2CC[C@@H]3[C@@H](CCN3S(=O)(=O)C3CC3)O2)n1 | 0.155 | -17.9 |
| CC[C@H](C)[C@H](NC(=O)Cc1csc(-c2cccc(Cl)c2)n1)C(=O)O | 4.59 | -17.1 |
| c1cnn(CC2CN(c3ncnc4sccc34)CCO2)c1 (configuration not stated) | 2.38 | -6.78 |
| Cc1ccc(C2CCCCCN2Cc2cn(C)nc2C)s1 (configuration not stated) | -2.17 | -71.3 |
| Cc1cnn(CC2CCCN2CC(=O)Nc2cc(C)nn2C)c1 (configuration not stated) | 0.972 | -20.9 |
| Cc1cccc(-c2nc(CN(Cc3cccs3)CC3CCCO3)no2)c1 (configuration not stated) | -0.626 | -5.45 |
| CCc1nc(CN2CCCN(c3nccs3)CC2)no1 | 2 | -3.78 |
| O=C(c1cccc(CNCC2CNc3ccnn3C2)c1)N1CCCC1 (configuration not stated) | -1.15 | -3.83 |
| CC(=O)N(Cc1noc(C)n1)C1CCN(Cc2ccon2)C1 (configuration not stated) | -1.5 | -70.9 |
| Cc1nccc(-c2cccc(NCC(=O)N3CCCCCCC3)c2)n1 | 1.07 | 18.8 |
| CN1CCC/C1=N\S(=O)(=O)c1ccc(NC(=O)c2ccc(F)cc2)cc1 | 4.61 | -109 |
| CCCc1n[nH]c(C2CN(C(=O)c3ccco3)CCO2)n1 (configuration not stated) | -0.955 | 8.05 |
| COc1ncccc1C(=O)N1CCC(c2nnc(C3CC3)o2)CC1 | 3.02 | 0.085 |
| CC(C)CNC(=O)NC(=O)CNc1ccccc1SCC(C)C#N (configuration not stated) | -5.03 | 4.99 |
| CC(C#N)CSc1ccccc1NCC(=O)NCc1ccccc1 (configuration not stated) | -8.08 | 21.2 |
| COc1ccc(C(C)NC(=O)NCCCn2cncn2)cc1F (configuration not stated) | 7.3 | -14.5 |
| O=C(CN1CCc2cncnc2C1)NCCOc1ccccc1 | 0.955 | 21.9 |
| Cc1nn(C)c(N(C)C)c1CNCc1cccc(CN(C)C(C)C)c1 | 2.27 | 5.42 |
| O=C(N[C@@H]1CN(c2ncccn2)[C@@H]2CCCO[C@@H]21)c1cnccn1 | 7.31 | 2.14 |
| CCCc1ncc(C(=O)N2CCOC(c3nc(C)n[nH]3)C2)s1 (configuration not stated) | 0.888 | 2.31 |
| Cc1cnn(CCC(=O)N2CCCN(c3ncccc3C#N)CC2)c1 | -6.54 | -34.1 |

| Structure (SMILES) | Percent Effect [1] [%] | Percent Effect [2] [%] |
| --- | --- | --- |
| CC(C)c1nc2n(n1)CC(NCc1ccncc1)CC2 (configuration not stated) | -2.1 | -1.1 |
| CC(NC(=O)c1cccs1)C(=O)NCc1cccnc1N1CCCCC1 (configuration not stated) | -3.06 | 11 |
| CCOc1cc(/C=C/c2ncc(C(=O)O)s2)ccc1O | 0.568 | -21.4 |
| CC(=O)NCCC(=O)NCc1cccnc1-n1cnc2ccccc21 | -1.62 | -2.41 |
| O=S(=O)(c1ccccc1)N1CCCCC1c1cc[nH]n1 (configuration not stated) | 4.1 | 62 |
| O=S(=O)(CCNCc1ccc2c(c1)CCO2)N1CCOCC1 | 0.97 | -25.2 |
| COc1ccc(CN(C)[C@@H]2CN(C(=O)c3cccs3)C[C@H]2O)cc1 | -4.54 | 12 |
| CCOc1ncccc1NC(=O)c1cc2c(s1)CCC2 | -3.51 | 1.91 |
| Cc1ccc(S(=O)(=O)NC2CC2)cc1C | -2.59 | -0.587 |
| Cc1ccc(CNC(=O)CN2CCCC(Cn3cncn3)C2)s1 (configuration not stated) | -2.78 | -43.9 |
| Cn1c(C(F)(F)F)nn(CCNC(=O)c2cnc3ccccc3n2)c1=O | -7.1 | -21.4 |
| CC(C)CC1SCC(=O)Nc2c1cnn2C(C)C (configuration not stated) | 3.17 | -18.7 |
| O=C(c1ccncc1F)N1CCN(CC2CC2)c2ncccc2C1 | 2.79 | -37.6 |
| CSc1cc2c(cc1NC(=O)NCC(C)(C)C(N)=O)OCCO2 | 0.408 | -1.68 |
| CC(C)N1CCCC2(CCN(C(=O)CCCn3ccnc3)C2)C1=O (configuration not stated) | -5.64 | 15.9 |
| Cc1nn(C)c(N2CCOCC2)c1CNCc1ccc(Cl)s1 | 5.1 | 27.1 |
| Cc1cc(C2CCCN2Cc2ccn(C)c(=O)c2)no1 (configuration not stated) | -1.63 | 8.31 |
| CO[C@H]1CCN(C(=O)Cc2ccccn2)[C@H]1Cc1ccncc1 | 3.54 | -1.46 |
| CCN(CC)C(C(=O)NCc1ccc(N2CCCC2)nc1)C(C)C (configuration not stated) | -8.76 | 9.3 |
| COc1ccc2c(c1)OC1(CCN(Cc3ccc(F)cc3)CC1)CC2=O | -5.55 | 17.6 |
| CSC(C)C(=O)N1CCCN(Cc2cnn(C(C)C)c2)CC1 (configuration not stated) | -0.235 | 20.4 |
| COc1ccc(NC(=O)Cn2nc(C)ccc2=O)cc1OC | -0.697 | -5.66 |
| O=C(Nc1ccccn1)C1CC(=O)N(Cc2ccccn2)C1 (configuration not stated) | 2.43 | -18.5 |
| Cc1nc([C@@H]2C[C@@H]3CCN(C(=O)c4ccnnc4)C[C@H]3O2)sc1C | 4.24 | -9.81 |
| CCS(=O)(=O)N(C)C(=O)c1cc(C)n(-c2cccc(OC)c2)c1C | -6.83 | -4.96 |
